Screens as filed in PubChem BioAssay.
An excerpt weighted towards active compounds, which were near 2.3% of everything screened.
Bim-Mcl-1 – disrupts Bim peptide binding to human Mcl-1; Q07820; Bead-based flow cytometry, Bim peptide-Mcl-1 binding; inhibition, % at 10 µM; actives 0.1% (n = 190,000); in the data active = inhibition above about 40%;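 note: 0% = no compound tracer wells and 100% = peptide blocker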
Target sequence (Q07820 whole entry, looked up): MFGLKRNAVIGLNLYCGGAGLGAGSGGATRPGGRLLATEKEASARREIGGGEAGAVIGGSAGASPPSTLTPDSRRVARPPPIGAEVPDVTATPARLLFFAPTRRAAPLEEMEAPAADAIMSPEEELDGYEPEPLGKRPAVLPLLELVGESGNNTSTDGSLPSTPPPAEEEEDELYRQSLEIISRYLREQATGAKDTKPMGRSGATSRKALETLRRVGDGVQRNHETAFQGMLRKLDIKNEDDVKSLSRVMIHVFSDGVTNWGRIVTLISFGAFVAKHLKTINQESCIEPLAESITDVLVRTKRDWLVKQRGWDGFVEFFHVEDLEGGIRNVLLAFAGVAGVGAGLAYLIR
MCL1-BIM inh – MCL1-BIM-BH3 interaction inhibition (human); GST-MCL1 / FITC-Bim-BH3 fluorescence polarization; inhibition, % at 10.9 µM; actives 0.68% (n = 320,000); AID 2057;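 active = inhibition above the mean inhibition of all tested compounds plus 3 SD, set per campaign, cut at about 40% in these data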;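 note: 0% = DMSO wells and 100% = unlabeled Bim-BH3 peptide control; higher means more loss of mP so more displacement of Bim peptide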
BCLXL inh – inhibitors of human Bcl-xL | GST-Bcl-xL / FITC-Bim BH3 peptide fluorescence polarization | inhibition, % at 10.9 µM | actives 0.7% (n = 320,000) | Q07817;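 active = inhibition above the mean of all tested compounds plus 3 SD, cutoff set per campaign, cut at about 30% in these data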;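 note: 0% = DMSO wells and 100% = unlabeled Bim-BH3 peptide competitor; inhibitors lower millipolarization by displacing the labeled peptide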
Mcl1-Bid inh – Mcl-1/Bid interaction inhibition; TR-FRET Mcl-1/Bid-Dy647 peptide binding, 1536-well; inhibition, % at 21.7 µM; actives 0.97% (n = 220,000);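 active = compounds that cut the binding signal by more than half at the single screening dose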;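 note: His-tagged Mcl-1 with europium anti-His antibody binding Bid BH3 peptide; 0% = Mcl-1 plus peptide wells and 100% = peptide-only wells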
GLD-1 RNA inh – GLD-1-TGE RNA interaction inhibition (C. elegans); Q17339; purified GLD-1 + fluorescein TGE RNA, fluorescence polarization; inhibition, % at 5.96 µM; actives 0.44% (n = 320,000); AID 2280;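 active = percent inhibition above a per-plate cutoff, the plate mean of test compounds plus 3 SD, cut at about 30% in these data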;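 note: 0% = DMSO wells with GLD-1 and probe and 100% = wells lacking GLD-1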
Mcl1-Noxa inh – Mcl-1/Noxa interaction inhibition; TR-FRET Mcl-1/Noxa peptide binding, 2 h; actives 1.5% (n = 220,000); inhibition, % at 21.7 µM; AID 1022;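 active = compounds that cut the protein-peptide binding signal by more than 50% relative to plate controls in a single-dose test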;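 note: His-tagged Mcl-1 with rhodamine Noxa BH3 peptide and terbium anti-His antibody; 0% = Mcl-1 plus Noxa peptide wells and 100% = peptide-only wells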
Starred values were filed as active, the others as inactive; . = no result given.

SMILES	Bim-Mcl-1	MCL1-BIM inh	BCLXL inh	Mcl1-Bid inh	GLD-1 RNA inh	Mcl1-Noxa inh
CS(=O)(=O)NN1C(=O)c2ccccc2NC1c1cccc(O)c1 (stereo not drawn)	5	0	2	-9	7	4
CCCCC1=CC2=C(c3ccco3)C(=O)C(C)(OC(=O)c3ccc(OC)cc3)C(=O)C2=CN1CCc1ccccn1 (stereo not drawn)	.	23	13	-67	16	16
COc1cccc(C(=O)N2CCN(Cc3ccccn3)CC2)c1OC	-1	-6	3	68*	-5	28
CCn1cnc2cc(NCc3ccc(OC)cc3)ccc21	0	17	9	-35	4	22
COc1ccc(N(C(=O)c2cnccn2)C(C(=O)NC2CCCCC2)c2cc(OC)c(OC)c(OC)c2)cc1 (stereo not drawn)	.	-1	1	.	-3	.
O=C(CCCN1C(=O)/C(=C\c2cccs2)SC1=S)Nc1cccc(C(=O)O)c1	0	13	1	-19	21	15
COc1ccc(OC(=O)c2ccc(Cl)cc2)c(C(C)=O)c1	0	-1	5	1	0	6
CCCCC(=O)Nc1ncc(S(=O)(=O)c2ccc([N+](=O)[O-])cc2)s1	.	-6	0	.	-5	.
CCOC(=O)N1CCN(c2cc(NCCC(=O)O)c3c4c(onc24)-c2ccccc2C3=O)CC1	27	33	43*	-26	23	73*
C#CCOCCOCCOCCNc1nc(N2CCOCC2)nc(N2CCN(C(=O)[C@H](CCC(=O)O)n3cc(C(N)[C@H](C)CC)nn3)CC2)n1 (stereo partly drawn)	-3	5	5	20	1	12
Cc1ccc(-n2nnnc2SCC(=O)Nc2ncc(Cc3ccccc3Cl)s2)cc1	-5	-7	-5	4	-10	0
CCOC(=O)c1ccc(NC(=O)Oc2ccccc2)cc1	2	2	7	100*	2	15
COC(=O)c1cc(OC)c(OC)cc1NCC(=O)Nc1ccc(C)cc1	-4	23	3	81*	5	16
CN(C)C(=O)c1ccc(NC(=O)COc2ccc([N+](=O)[O-])cc2)cc1	-7	-12	-9	-18	8	29
O=C(O)C1CC(c2ccc(F)cc2)=NO1 (stereo not drawn)	-3	2	-1	-29	4	63*
CNC(=O)CN(C1CCCCC1)S(=O)(=O)c1ccc(OC)c(Cl)c1	0	-17	-10	98*	-1	-9
CCN(CC)C(=O)Cn1c(C)c(/C=C/c2cc[n+](C)cc2)c2ccccc21	.	-215	-98	.	60*	.
Cc1cc(=O)oc2cc(OCC(=O)N/N=C/c3cc([N+](=O)[O-])ccc3O)ccc12	0	10	4	82*	12	73*
Cc1c(C(=O)N/N=C/c2ccc(-c3ccccc3[N+](=O)[O-])o2)sc(N)c1C#N	-3	3	10	80*	1	99*
COc1cc(CCC(=O)NNC(=O)c2cccc(Cl)c2)cc(OC)c1OC	.	-2	0	.	2	.
CC(Sc1ncn[nH]1)C(=O)Nc1cc(C(F)(F)F)ccc1Cl (stereo not drawn)	.	-3	3	.	7	.
CC(C)(C)OC(=O)N/N=C/c1cc(N=Nc2ccccc2)ccc1O	-6	3	0	-4	3	5
COc1ccc(-c2ocnc2C(=O)NCc2nn(-c3ccccc3)nc2C)cc1	.	1	0	1	6	17
COc1ccc(Nc2nc(N)c([N+](=O)[O-])c(NCc3ccccc3)n2)cc1	.	1	2	29	2	51*
CC(C)N1CCN(Cc2cccs2)CC1CCO (stereo not drawn)	-1	.	.	-3	.	15
SMILES	Bim-Mcl-1	MCL1-BIM inh	BCLXL inh	Mcl1-Bid inh	GLD-1 RNA inh	Mcl1-Noxa inh
O=[N+]([O-])c1cc(Br)cc(C=Nc2ccc3c(c2)OCO3)c1O	.	16	16	0	-3	55*
CCN(c1ccc(NC(=O)CCNC(=O)c2ccco2)cc1)C(C)C	-5	22	2	-60	4	75*
CC1=C(C#N)C(=O)NC(=O)/C1=C\c1ccc(-c2ccc(C)cc2[N+](=O)[O-])o1	0	.	.	75*	.	95*
CCCn1c(SCC(=O)N(CC)CC)nnc1-c1ccncc1	0	0	-1	-38	2	-10
CCOC(=O)c1c(N2C(=O)C=CC2=O)sc(C)c1C	-4	21	3	36	6	54*
CCN1CCN(c2nc(-c3ccncc3)nc3ccccc23)CC1	5	6	7	-15	1	51*
Cc1ccc(S(=O)(=O)CCSc2cccc(C(=O)Nc3ccccc3C(=O)O)c2)cc1	-1	22	15	-10	-3	68*
O=S(=O)(Nc1ccc(N=Nc2ccccc2)cc1)c1ccccc1	-3	4	4	12	-1	-11
